Reference: the supplement of paper PMC10849652
The full data set covers some 7,900 targets. This sample favours those with a hit. About 0.6% of all pairs of compound and target were hits. Values without a mark were called inactive.

Assays:
Assay in all cases: log2 fold change, soluble protein after heating vs DMSO (PISA); higher = thermal stabilisation; K562 cells, 10 uM, 30 min; active = over 0.2 and 3.5 SD of the protein, either way, in both replicates (recomputed)
erlotinib = compound: C#Cc1cccc(Nc2ncnc3cc(OCCOC)c(OCCOC)cc23)c1 [erlotinib]
How it was run: (§1)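 K562 cells at 2×10^6 cells/mL were treated with 10 μM compound for 30 min. Aliquots were heated for 3 min across 48°C-58°C, pooled, and extracted in PBS with 0.5% NP-40 at 4°C; soluble protein was the supernatant after 21,000xg for 90 min. Soluble protein was quantified by TMTpro 16plex LC-MS/MS with channel sums equalised, and reported as log2 fold change in thermal stability against DMSO controls, with values from duplicates.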

[1] = compound: C/C(=N\NC(=O)C1=CC(=CC=C1)S(=O)(=O)N2CCOCC2)/C3=C(C=CC(=C3)Cl)O
How it was run: as §1

[2] = compound: C1=CC(=C(C=C1Cl)C2=NC3=NC=CN=C3C(=N2)NC4=CC=NC=C4)F
How it was run: as §1

[3] = compound: C1=CC(=CC=C1C2=NC3=C(N2)C=C(C=C3)C(=O)N)OC4=CC=C(C=C4)Cl
How it was run: as §1

[4] = compound: C1=CC2=C(C=CC(=C2)/C=C\3/C(=O)NC(=NCC4=CC=CS4)S3)N=C1
How it was run: as §1

[5] = compound: C1=CC=C(C=C1)C2=NC(=C(N2)C3=CC=NC=C3)C4=CC(=C(C=C4)Cl)O
How it was run: as §1

[6] = compound: C1=CC=C2C(=C1)C3=NNC4=CC=CC(=C43)C2=O
How it was run: as §1

[7] = compound: C1CCN(C1)C(=O)NC2=CC=CC(=C2)NC3=NC=C(C(=N3)NCCC4=CN=CN4)Br
How it was run: as §1

[8] = compound: C1CN(CCC1(CC2=CC=C(C=C2)Cl)N)C3=NC=NC4=C3C=CN4
How it was run: as §1

IRAK-1-4 Inhibitor I = compound: C1COCCN1CCN2C3=CC=CC=C3N=C2NC(=O)C4=CC(=CC=C4)[N+](=O)[O-] [IRAK-1-4 Inhibitor I]
How it was run: as §1

[9] = compound: CC(=O)c1cnc2ccc(-c3cc(Cl)c(O)c(Cl)c3)nc2c1N[C@H]1CC[C@H](CN(C)C)CC1
How it was run: as §1

ralimetinib = compound: CC(C)(C)Cn1c(N)nc2ccc(-c3[nH]c(C(C)(C)C)nc3-c3ccc(F)cc3)nc21 [ralimetinib]
How it was run: as §1

[10] = compound: CC(C)(O)CC(=O)NCCn1ccc2ncnc(Nc3ccc(Oc4cccc(C(F)(F)F)c4)c(Cl)c3)c21
How it was run: as §1

[11] = compound: CC(C)C1=C2N=C(C=C(N2N=C1)NCC3=CC=CC=C3)NCCCCCCN
How it was run: as §1

[12] = compound: CC(C)C[C@@H](C=O)NC(=O)[C@H](CC(C)C)NC(=O)[C@H](CC(C)C)NC(=O)OCc1ccccc1
How it was run: as §1

pinometostat = compound: CC(C)N(C[C@H]1O[C@@H](n2cnc3c(N)ncnc32)[C@H](O)[C@@H]1O)[C@H]1C[C@@H](CCc2nc3cc(C(C)(C)C)ccc3[nH]2)C1 [pinometostat]
How it was run: as §1

[13] = compound: CC1=C(C(CC(=O)N1)C2=CC=C(C=C2)C(F)(F)F)C(=O)NC3=C(C=C4C(=C3)C=NN4)F
How it was run: as §1

[14] = compound: CC1=C(C2=C(C=C1)C(=O)C3=CC=CC=C3N2CCCN)C
How it was run: as §1

[15] = compound: C1=CC2=NC=CN=C2C=C1/C=C/3\C(=O)NC(=O)S3
How it was run: as §1

ibrutinib = compound: C=CC(=O)N1CCC[C@@H](n2nc(-c3ccc(Oc4ccccc4)cc3)c3c(N)ncnc32)C1 [ibrutinib]
How it was run: as §1

Sequence of UniProt Q9H5L6 (Q9H5L6 whole entry, looked up): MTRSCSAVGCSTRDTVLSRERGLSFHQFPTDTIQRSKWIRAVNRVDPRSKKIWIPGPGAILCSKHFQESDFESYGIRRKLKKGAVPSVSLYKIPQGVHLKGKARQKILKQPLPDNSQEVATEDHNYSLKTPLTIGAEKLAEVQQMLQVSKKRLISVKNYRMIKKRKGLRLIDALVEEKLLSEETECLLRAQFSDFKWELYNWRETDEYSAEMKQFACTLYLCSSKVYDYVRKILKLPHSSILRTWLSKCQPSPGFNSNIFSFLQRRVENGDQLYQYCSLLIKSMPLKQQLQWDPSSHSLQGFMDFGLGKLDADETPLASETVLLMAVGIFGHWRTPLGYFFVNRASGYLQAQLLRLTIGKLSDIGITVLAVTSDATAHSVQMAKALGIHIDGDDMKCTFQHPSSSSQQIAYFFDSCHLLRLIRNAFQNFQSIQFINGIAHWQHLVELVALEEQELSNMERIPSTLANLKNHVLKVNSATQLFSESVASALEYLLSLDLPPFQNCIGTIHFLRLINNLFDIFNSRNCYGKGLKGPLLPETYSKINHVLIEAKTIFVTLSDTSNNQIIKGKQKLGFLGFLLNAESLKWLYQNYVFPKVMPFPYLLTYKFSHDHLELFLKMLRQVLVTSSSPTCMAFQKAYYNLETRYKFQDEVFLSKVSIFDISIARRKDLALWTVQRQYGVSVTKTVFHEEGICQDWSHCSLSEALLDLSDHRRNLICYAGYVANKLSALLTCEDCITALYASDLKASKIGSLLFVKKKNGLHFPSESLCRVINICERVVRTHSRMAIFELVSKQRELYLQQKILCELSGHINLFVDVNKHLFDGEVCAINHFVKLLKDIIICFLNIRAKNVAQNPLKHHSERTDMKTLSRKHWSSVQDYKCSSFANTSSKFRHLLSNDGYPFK
Sequence of UniProt Q96NT5 (Q96NT5 whole entry, looked up): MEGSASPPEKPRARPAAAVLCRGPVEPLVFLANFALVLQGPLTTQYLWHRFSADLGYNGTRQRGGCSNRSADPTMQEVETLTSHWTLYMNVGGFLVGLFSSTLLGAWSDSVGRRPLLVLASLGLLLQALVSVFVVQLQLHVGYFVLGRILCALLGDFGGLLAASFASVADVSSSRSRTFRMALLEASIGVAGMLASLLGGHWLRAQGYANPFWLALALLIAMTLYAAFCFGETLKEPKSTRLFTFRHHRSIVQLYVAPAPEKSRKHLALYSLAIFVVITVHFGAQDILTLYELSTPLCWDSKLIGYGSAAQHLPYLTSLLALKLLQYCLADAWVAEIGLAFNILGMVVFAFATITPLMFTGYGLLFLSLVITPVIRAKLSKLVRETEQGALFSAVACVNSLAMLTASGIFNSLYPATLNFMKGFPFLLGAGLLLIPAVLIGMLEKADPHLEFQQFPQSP
Sequence of UniProt Q9H4I9 (Q9H4I9 whole entry, looked up): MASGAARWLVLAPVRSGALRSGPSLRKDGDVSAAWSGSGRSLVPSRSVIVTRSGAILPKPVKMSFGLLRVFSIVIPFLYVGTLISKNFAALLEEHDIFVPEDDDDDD
Sequence of UniProt O76062 (O76062 whole entry, looked up): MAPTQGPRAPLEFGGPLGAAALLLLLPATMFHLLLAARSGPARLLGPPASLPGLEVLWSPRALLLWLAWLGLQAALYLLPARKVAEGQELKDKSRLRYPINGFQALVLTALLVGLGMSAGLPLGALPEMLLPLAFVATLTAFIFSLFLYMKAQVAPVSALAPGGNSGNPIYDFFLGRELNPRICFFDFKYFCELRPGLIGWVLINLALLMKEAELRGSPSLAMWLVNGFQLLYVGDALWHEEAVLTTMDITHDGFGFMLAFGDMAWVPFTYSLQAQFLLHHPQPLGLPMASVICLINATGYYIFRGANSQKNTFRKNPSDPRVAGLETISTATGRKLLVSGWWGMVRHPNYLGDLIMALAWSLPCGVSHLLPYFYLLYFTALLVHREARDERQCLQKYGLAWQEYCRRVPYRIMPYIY
Sequence of UniProt Q9UL54 (Q9UL54 whole entry, looked up): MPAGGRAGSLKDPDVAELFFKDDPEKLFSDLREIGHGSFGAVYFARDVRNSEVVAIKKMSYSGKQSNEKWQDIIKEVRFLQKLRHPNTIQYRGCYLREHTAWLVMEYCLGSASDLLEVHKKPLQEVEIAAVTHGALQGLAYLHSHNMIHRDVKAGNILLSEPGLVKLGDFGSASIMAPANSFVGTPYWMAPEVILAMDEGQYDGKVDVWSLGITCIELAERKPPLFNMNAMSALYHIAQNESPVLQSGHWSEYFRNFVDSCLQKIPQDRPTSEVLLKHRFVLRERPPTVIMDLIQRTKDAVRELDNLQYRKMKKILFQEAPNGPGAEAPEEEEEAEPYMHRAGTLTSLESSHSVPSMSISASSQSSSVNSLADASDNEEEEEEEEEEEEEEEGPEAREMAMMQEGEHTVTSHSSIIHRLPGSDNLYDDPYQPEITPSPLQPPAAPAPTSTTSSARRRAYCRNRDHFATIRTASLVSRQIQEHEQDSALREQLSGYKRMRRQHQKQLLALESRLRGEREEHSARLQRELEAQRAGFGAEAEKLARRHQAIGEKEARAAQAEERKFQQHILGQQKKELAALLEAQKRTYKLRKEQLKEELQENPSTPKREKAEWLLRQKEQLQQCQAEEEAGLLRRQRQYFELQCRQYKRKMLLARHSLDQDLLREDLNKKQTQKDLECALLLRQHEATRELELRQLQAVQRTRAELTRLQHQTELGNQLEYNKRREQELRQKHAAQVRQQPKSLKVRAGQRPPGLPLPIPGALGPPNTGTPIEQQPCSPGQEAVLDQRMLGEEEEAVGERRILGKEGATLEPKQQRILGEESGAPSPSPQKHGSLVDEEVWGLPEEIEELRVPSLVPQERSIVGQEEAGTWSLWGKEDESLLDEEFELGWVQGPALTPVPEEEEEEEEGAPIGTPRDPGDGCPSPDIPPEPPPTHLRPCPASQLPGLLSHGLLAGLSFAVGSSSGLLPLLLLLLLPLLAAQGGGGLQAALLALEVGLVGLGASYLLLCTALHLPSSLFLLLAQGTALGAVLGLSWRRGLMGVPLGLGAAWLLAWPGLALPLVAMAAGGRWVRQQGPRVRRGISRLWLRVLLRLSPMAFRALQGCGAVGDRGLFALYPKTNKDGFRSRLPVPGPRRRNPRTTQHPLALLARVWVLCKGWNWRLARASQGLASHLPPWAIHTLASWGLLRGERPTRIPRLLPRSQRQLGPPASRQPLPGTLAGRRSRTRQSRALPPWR
Sequence of UniProt P78383 (P78383 whole entry, looked up): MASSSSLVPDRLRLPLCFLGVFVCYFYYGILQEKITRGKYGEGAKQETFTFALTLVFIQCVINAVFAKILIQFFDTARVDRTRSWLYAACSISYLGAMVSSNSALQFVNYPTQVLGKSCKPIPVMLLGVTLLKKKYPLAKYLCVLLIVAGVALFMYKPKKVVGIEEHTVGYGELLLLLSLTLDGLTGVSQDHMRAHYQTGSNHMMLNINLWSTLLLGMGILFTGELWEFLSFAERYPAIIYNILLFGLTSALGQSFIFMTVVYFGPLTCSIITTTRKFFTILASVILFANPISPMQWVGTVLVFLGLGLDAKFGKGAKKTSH
Sequence of UniProt Q9BYX2 (Q9BYX2 whole entry, looked up): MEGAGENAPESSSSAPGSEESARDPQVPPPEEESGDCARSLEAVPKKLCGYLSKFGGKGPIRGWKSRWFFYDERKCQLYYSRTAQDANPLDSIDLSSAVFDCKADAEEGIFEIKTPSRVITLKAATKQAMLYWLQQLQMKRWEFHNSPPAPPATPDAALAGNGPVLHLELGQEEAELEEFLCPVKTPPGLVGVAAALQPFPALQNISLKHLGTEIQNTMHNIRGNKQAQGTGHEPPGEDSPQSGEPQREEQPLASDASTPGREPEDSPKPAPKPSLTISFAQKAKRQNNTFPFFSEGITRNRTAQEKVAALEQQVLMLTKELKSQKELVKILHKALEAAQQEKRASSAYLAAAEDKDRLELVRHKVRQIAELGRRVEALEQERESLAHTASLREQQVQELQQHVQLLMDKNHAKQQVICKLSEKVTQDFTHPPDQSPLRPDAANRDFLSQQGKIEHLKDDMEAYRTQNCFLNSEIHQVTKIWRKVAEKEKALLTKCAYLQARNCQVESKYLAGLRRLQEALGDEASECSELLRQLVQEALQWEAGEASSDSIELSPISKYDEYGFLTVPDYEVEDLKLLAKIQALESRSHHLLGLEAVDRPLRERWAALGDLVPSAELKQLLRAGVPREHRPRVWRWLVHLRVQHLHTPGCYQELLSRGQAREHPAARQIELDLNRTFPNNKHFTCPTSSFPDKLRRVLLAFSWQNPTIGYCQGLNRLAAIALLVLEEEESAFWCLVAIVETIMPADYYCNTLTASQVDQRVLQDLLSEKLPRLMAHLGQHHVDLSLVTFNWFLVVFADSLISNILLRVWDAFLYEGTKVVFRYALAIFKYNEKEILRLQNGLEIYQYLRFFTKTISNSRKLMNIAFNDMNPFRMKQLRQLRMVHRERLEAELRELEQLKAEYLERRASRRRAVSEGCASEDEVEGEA
Sequence of UniProt Q12824 (Q12824 whole entry, looked up): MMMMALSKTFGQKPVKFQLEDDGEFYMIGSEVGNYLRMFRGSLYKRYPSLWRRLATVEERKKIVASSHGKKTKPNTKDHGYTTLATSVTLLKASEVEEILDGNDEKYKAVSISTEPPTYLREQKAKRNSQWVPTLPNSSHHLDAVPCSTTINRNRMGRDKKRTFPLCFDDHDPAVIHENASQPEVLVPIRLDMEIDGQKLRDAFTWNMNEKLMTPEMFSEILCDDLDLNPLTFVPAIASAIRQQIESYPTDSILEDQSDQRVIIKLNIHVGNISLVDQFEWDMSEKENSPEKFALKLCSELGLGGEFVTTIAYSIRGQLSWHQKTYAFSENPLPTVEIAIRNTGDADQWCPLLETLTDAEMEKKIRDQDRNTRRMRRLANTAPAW
Sequence of UniProt Q9BYN0 (Q9BYN0 whole entry, looked up): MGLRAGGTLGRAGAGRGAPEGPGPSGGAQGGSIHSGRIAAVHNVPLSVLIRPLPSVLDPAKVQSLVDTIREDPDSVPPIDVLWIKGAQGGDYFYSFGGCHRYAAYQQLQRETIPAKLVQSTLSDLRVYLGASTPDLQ

Target	log2 fold change (erlotinib)	log2 fold change [1]	log2 fold change [2]	log2 fold change [3]	log2 fold change [4]	log2 fold change [5]	log2 fold change [6]	log2 fold change [7]	log2 fold change [8]	log2 fold change (IRAK-1-4 Inhibitor I)	log2 fold change [9]	log2 fold change (ralimetinib)	log2 fold change [10]	log2 fold change [11]	log2 fold change [12]	log2 fold change (pinometostat)	log2 fold change [13]	log2 fold change [14]	log2 fold change [15]	log2 fold change (ibrutinib)
SUN1 isoform 9 (UniProt O94901)	0.055	0.037	-0.346 (active)	0.032	0.066	-0.052	0.066	0.057	0.094	-0.028	-0.114	0.067	0.115	-0.149	0.042	0.128	0.127	-0.05	–	–
SMPD4 isoform 2 (UniProt Q9NXE4)	–	-0.001	–	–	0.134	–	-0.003	-0.011	0.05	0.016	0.196	–	–	–	–	0	–	0.115	-0.027	-0.156
THAP9 (UniProt Q9H5L6)	–	-0.733 (active)	–	–	0.163	0.123	-0.057	–	–	0.07	-0.105	0.178	–	–	-0.025	-0.035	0.027	–	-0.211	0.002
TCOF1 isoform 3 (UniProt Q13428)	0.062	–	-0.193	-0.172	–	-0.056	–	0.101	0.012	–	–	0.522	-0.095	-0.01	0.176	–	–	-0.642	–	–
SLC9A6 isoform 3 (UniProt Q92581)	0.006	0.013	–	-0.103	-0.022	–	-0.068	0.021	0.006	–	0.004	–	–	0.051	–	–	–	0.075	0.18	-0.012
TC2N (UniProt Q8N9U0)	–	0.038	–	–	0.362	-0.021	0.054	0.042	-0.004	–	-0.486	-0.036	–	–	0.028	–	-0.364	0.014	–	–
SRXN1 (UniProt Q9BYN0)	–	0.335	0.097	–	0.036	0.004	-0.017	-0.021	0.048	-0.291	0.12	-0.134	-0.201	–	-0.024	0.187	0.045	-0.026	0.031	-0.013
TAOK2 (UniProt Q9UL54)	-0.043	–	-0.019	0.156	–	0.029	–	-0.014	0.029	-0.132	–	0.09	-0.041	0.083	0.001	0.031	-0.044	0.127	–	–
SNX2 isoform 2 (UniProt O60749)	–	-0.244	0.091	–	0.402	–	-0.033	–	–	0.091	-0.039	–	-0.377	–	–	-0.094	–	–	-0.186	0.151
TM7SF2 (UniProt O76062)	-0.012	–	–	-0.05	–	-0.151	–	–	–	–	–	-0.106	–	-0.124	-0.01	–	-0.134	–	–	–
TBC1D2 (UniProt Q9BYX2)	–	0	-0.042	–	0.063	–	-0.006	–	–	–	-0.208	–	0.007	–	–	–	–	–	–	–
SLC46A1 (UniProt Q96NT5)	0.094	-0.017	–	-0.054	-0.042	–	0	-0.193	0.091	–	-0.008	–	–	-0.04	–	–	–	-0.049	–	–
SMDT1 (UniProt Q9H4I9)	–	0.012	-0.032	–	0.044	–	0.044	0.01	0.036	0.039	-0.026	–	-0.012	–	–	-0.043	–	0.027	0.067	0.036
SLC35B1 isoform 2 (UniProt P78383)	-0.024	–	-0.008	0.127	–	0.085	–	-0.021	0.271	-0.067	–	-0.184	-0.217	-0.04	0.038	0.065	-0.086	0.011	0.018	0.09
SMARCB1 (UniProt Q12824)	–	–	–	–	–	–	–	0.038	0.025	-0.082	–	–	–	–	–	0.179	–	-0.031	–	–
SSBP4 (UniProt Q9BWG4)	0.08	0.076	–	0.043	-0.054	-0.052	-0.099	0.022	-0.024	0.013	-0.081	-0.131	–	0.058	0.011	0.09	0.013	0.015	-0.056	0.001
SLC39A11 (UniProt Q8N1S5)	-0.042	-0.009	–	0.05	0.043	0.07	0.053	-0.144	0.019	0.092	0.051	0.012	–	-0.117	-0.051	-0.085	-0.024	0.07	0.009	0.066
